Experimental data reported in PubChem BioAssay (NCATS).
Records with an inconclusive call do not appear. Calls of active or inactive are those of the source. Calls come from the whole dose curve; as a rule, active = well fitted inhibition curve with a large enough effect; inconclusive = small, poorly fitted or top-dose-only effect; inactive = flat fitted curve, though single readings scatter.

Assay: qHTS for Inhibitors of Plasmodium falciparum (DD2) proliferation (AID 504314);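 note: parasite DNA measured by SYBR Green fluorescence after red cell lysis; plate controls were DMSO vehicle for no effect and artemisinin wells for full effect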
Settings: P. falciparum Dd2 in erythrocytes, SYBR Green growth, 72 h; series mostly up to 6.11 µM; activity, negative = inhibition: at the top concentration
In short: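 SYBR Green DNA-fluorescence growth assay: infected RBCs at 0.3% parasitemia, 2.5% hematocrit, 72 h compound exposure, 37C, 5% CO2; overnight lysis with dye at RT; normalized to 0.29 uM artemisinin and vehicle.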
In the case of `CC(C)(C(O)c1ccc([N+](=O)[O-])cc1)[N+](=O)[O-]` (centres undefined), the “activity, negative = inhibition” value is reported as -6.81% (inactive).
For `COC(=O)N[C@H](C(C(=O)OC)=C(C)NCc1ccccc1)c1ccccc1`, the “activity, negative = inhibition” value was -5.35% (inactive).
In the case of `COc1cc(C(CC2=C(c3ccccc3)Cc3ccccc32)NC(=O)C(F)(F)F)cc(OC)c1OC` (centres undefined), the “activity, negative = inhibition” value is reported as -12.1% (inactive).
For `CC(C)=CCCC(C)=CCN1C(=O)[C@@]2(C[C@@H](C)C[C@@H](C)O2)c2ccccc21`, the “activity, negative = inhibition” value was -16.2% (inactive).
In the case of `CCCCCCCC1=Cc2ccc(F)cc2C(C(C(=O)OC)C(=O)OC)N1C(=O)OC` (centres undefined), the activity, negative = inhibition is reported as -0.0199% [at 1.12 µM] (inactive).
With `C=CCCCC=C(C)[C@H](OCc1ccc(OC)cc1)[C@H](CCC=C(C)C(N)=O)OC` the “activity, negative = inhibition” value was -9.21% (inactive).
With `COc1cccc(C(CC2=CCCCC2)NC(=O)C(F)(F)F)c1` (centres undefined) the “activity, negative = inhibition” value was -12.9% (inactive).
In the case of `COC1=C[C@H](C(=O)N2CCCC2)[C@H](C)[C@@H](c2ccccc2)CC1=O`, the “activity, negative = inhibition” value is reported as -14.1% (inactive).
In the case of `CCCCCCCC1=Cc2ccccc2C(CC(=O)c2ccccc2)N1C(=O)OC` (centres undefined), the activity, negative = inhibition is reported as -4.11% [at 1.12 µM] (inactive).
